Screening data deposited in PubChem by several laboratories.
Measles CPE = compounds protecting cells from measles virus cytopathic effect, primary screen, measles RdRp inhibitor project, single point, MLSMR library, absorbance; Measles virus-infected cells, CPE protection; protection (pct of control), % at 4 µM; actives 1.5% (n = 140,000); AID 841, 2007; in the data active means protection mostly above about 24%, no sharp cut-off; inactive means mostly below about 26%
CYP2C19 inhib = blockers of cytochrome P450 2C19 activity – biochemical, luminescence, ADME assay, primary screen | inhibition, % at 5 µM | actives 21% (n = 96,000) | CYP2C19 Supersomes, luciferin-H EGE luminescence, 30 min;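 active means CYP2C19 inhibition above a set limit at 5 µM in the primary screen, cut at about 50% in these data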
Target sequence (P33261 whole entry, looked up): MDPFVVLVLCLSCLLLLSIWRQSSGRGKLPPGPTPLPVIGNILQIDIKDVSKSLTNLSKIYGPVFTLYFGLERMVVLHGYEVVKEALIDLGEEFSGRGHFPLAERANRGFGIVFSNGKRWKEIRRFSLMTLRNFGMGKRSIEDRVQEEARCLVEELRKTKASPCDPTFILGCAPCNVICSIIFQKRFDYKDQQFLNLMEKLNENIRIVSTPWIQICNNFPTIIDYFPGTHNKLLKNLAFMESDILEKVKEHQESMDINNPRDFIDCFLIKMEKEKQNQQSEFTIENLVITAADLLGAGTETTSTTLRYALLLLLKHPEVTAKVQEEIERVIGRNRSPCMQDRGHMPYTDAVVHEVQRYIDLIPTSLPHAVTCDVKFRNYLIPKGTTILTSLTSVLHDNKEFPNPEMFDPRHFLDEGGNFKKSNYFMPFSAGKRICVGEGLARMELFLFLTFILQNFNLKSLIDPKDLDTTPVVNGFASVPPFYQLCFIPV
CYP2C9 act = human CYP2C9 activators, primary screen, biochemical, luminescence; Cytochrome P450 2C9 (Homo sapiens), P11712; recombinant CYP2C9, luciferin-H conversion; active compounds read high; factor 1 = untreated enzyme, 0 = blocked; activation factor at 5 µM; actives 1.4% (n = 96,000);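 active means activation factor of 2 or more for CYP2C9 at a 5 µM dose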
CYP2C19 activ = human CYP2C19 activators, primary screen, biochemical, luminescence | 96,000 tested, under 10 active | recombinant CYP2C19, luciferin-H EGE luminescence; active compounds read high; 0 = fully inhibited enzyme, 1 = untreated enzyme | activation factor at 5 µM;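 active means activation factor of at least 2 at 5 µM in the primary screen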
CYP2C9 inhib = blockers of cytochrome P450 2C9 activity – biochemical, luminescence, ADME assay, primary screen; CYP2C9 Supersomes, luciferin-H conversion; inhibition, % at 5 µM; actives 20% (n = 96,000); AID 777, 2007;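 active means blocking of liver enzyme CYP2C9 beyond about 50% at 5 µM, limit read from the data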
Of the large screens only hits and unclear results are named; the others gave an inactive call. Compounds with a hit are over-represented: about 22% of the library has one in this group of screens.

CCOC(=O)N1CCN(C(=O)Nc2ccc(Cl)cc2Cl)CC1	none
O=C(c1cccc(Br)c1)N1CCCC1	none
COc1ccc2[nH]c3c(c2c1)CCn1c-3nc2ccccc2c1=O	CYP2C19 inhib 75
COc1ccc(C(=O)COC(=O)C(CCSC)NS(=O)(=O)c2ccc(Cl)cc2)cc1 (centres undefined)	none (no result: CYP2C19 inhib, CYP2C9 act, CYP2C19 activ, CYP2C9 inhib)
COc1ccc(C(C(=O)NC(C)(C)C)N(Cc2ccco2)C(=O)CCC(=O)Nc2cc(C)on2)cc1 (centres undefined)	CYP2C9 inhib 69
COc1cccc(C2=CC(c3ccccc3)n3nnnc3N2)c1 (centres undefined)	CYP2C19 inhib 82.2, CYP2C9 inhib 79.4
CCOc1ccc(C2C(C(=O)Nc3ccc(F)cc3)=C(C)Nc3nc(CCCO)nn32)cc1 (centres undefined)	CYP2C9 inhib 62
Cc1ccc(SCc2cc(=O)n3[nH]c(C)nc3n2)cc1	CYP2C9 inhib 56
Cc1ccccc1NS(=O)(=O)c1cc(C(=O)NCc2ccco2)ccc1C	CYP2C9 inhib 69
O=C(CCNS(=O)(=O)c1cccc2nsnc12)N1CCN(c2ccccn2)CC1	CYP2C19 inhib 66
COc1ccc2oc(C(F)(F)C(F)(F)F)cc(=O)c2c1	none
Cc1cccc(C)c1OCC(=O)N=Nc1c(O)[nH]c2ccc(Br)cc12	CYP2C9 inhib 88
CCOC(=O)c1ccc(NC(=O)COc2ccc(-n3cnnn3)cc2)cc1	none (no result: Measles CPE)
CN(C)c1ccnc(-n2cccc2/C=N/OCc2ccccc2)c1C#N	CYP2C19 inhib 96
CCCCOC(=O)n1ccc(C(=O)Nc2ccccc2OC)n1	CYP2C9 act 2.1
Cc1onc(-c2ccccc2Cl)c1C(=O)N(Cc1nc(-c2ccccc2)no1)C1CCCCC1	CYP2C19 inhib 95.3, CYP2C9 inhib 85.8
Oc1ccccc1-c1nnc(SCCN2CCOCC2)n1Cc1ccccc1	none
CC(C)CC(OC(=O)c1ccco1)C(=O)NC1CCCCC1 (centres undefined)	CYP2C19 inhib 83, CYP2C9 inhib 87
CCOC(=O)CSC1=Nc2ccccc2C2=NC(CC(=O)NCc3ccccc3)C(=O)N12 (centres undefined)	CYP2C9 inhib 57
CCOC(=O)c1nn(-c2ccc(F)cc2)c(C)c1C(C)=O	Measles CPE 46.3, CYP2C19 inhib 99.1
Cc1ccc(C)c(NS(=O)(=O)c2cc(C(=O)NCc3ccco3)ccc2C)c1	CYP2C19 inhib 60, CYP2C9 inhib 83
CNC(=O)CC1C(=O)N(C)C(=S)N1NC(=O)c1ccc(Cl)cc1 (centres undefined)	none
O=C(c1ccccc1)N1CC(COc2ccccc2)OC(c2ccco2)O1 (centres undefined)	CYP2C19 inhib 88
Cc1nc(NC(=O)c2cc3c(s2)CCCCC3)sc1C(=O)N(C)C	CYP2C9 inhib 56
COc1ccccc1NC(=O)c1nn(-c2ccc(F)c(F)c2)ccc1=O	none
COc1ccc2sc3ccccc3c(=O)c2c1	none
O=C(Cn1c(=O)n(CCCC(=O)NC2CCCC2)c(=O)c2ccccc21)NCCC1=CCCCC1	CYP2C9 inhib 68
COc1ccc(NC(=O)c2ccc(COc3ccccc3OC)o2)cc1OC	none
CN(CC(=O)Nc1ccccc1C(=O)N1CCCC1)S(=O)(=O)c1ccc(Cl)cc1	none
COc1ccc(-c2cc3nc(C)cc(NCCO)n3n2)cc1	none
Brc1ccc(Oc2nnnn2-c2ccccc2)cc1	CYP2C19 inhib 100.3, CYP2C9 inhib 81.0
COc1ccc(NS(=O)(=O)c2cc(S(C)(=O)=O)ccc2C)cc1	none (no result: CYP2C19 inhib, CYP2C9 act, CYP2C19 activ, CYP2C9 inhib)
CC(=O)C1=C(C)Nc2ncnn2C1c1ccccc1Cl (centres undefined)	Measles CPE 101
CC(NC(=O)c1ccc(Cl)cc1)c1nnc(SCc2ccc([N+](=O)[O-])cc2)n1C (centres undefined)	none
COc1ccc(C(=O)/C=C/Nc2ccc([N+](=O)[O-])cc2)cc1	none (no result: CYP2C19 inhib, CYP2C9 act, CYP2C19 activ, CYP2C9 inhib)
CC(=O)Nc1ccc(Oc2nc(C)cc(C)n2)cc1	none
CCC/C=N/NC(=O)c1[nH]c2c([N+](=O)[O-])cccc2c1C	none (no result: CYP2C19 inhib, CYP2C9 act, CYP2C19 activ, CYP2C9 inhib)
Cc1cccn2c(=O)c(C=O)c(N3CCCCCC3)nc12	none
O=C(COc1ccccc1)NC1=NCCS1	Measles CPE 78
COc1ccc(OC)c(C2C(C(=O)Nc3nc4ccccc4s3)=C(C)NC3=C2C(=O)CCC3)c1 (centres undefined)	CYP2C19 inhib 64, CYP2C9 inhib 74
c1ccc(CSc2nnc(-c3ccco3)n2Cc2ccco2)cc1	CYP2C19 inhib 78
COc1ccc(C(=O)Nc2ccc(N3CCN(C(=O)C(C)C)CC3)cc2)cc1[N+](=O)[O-]	none (no result: CYP2C19 inhib, CYP2C9 act, CYP2C19 activ, CYP2C9 inhib)
NS(=O)(=O)c1ccc(NCc2cc(Cl)ccc2OCc2ccc(F)cc2)cc1	none (no result: CYP2C19 inhib, CYP2C9 act, CYP2C19 activ, CYP2C9 inhib)
O=C(c1ccc(Cl)cc1)c1oc2ccccc2c1CS(=O)c1ccccc1 (centres undefined)	none
CC(C)C(=O)N=C1SC2CS(=O)(=O)CC2N1Cc1ccccc1 (centres undefined)	none (no result: CYP2C19 inhib, CYP2C9 act, CYP2C19 activ, CYP2C9 inhib)
COc1ccc(C2C=C(c3ccccc3)Nc3nnnn32)cc1 (centres undefined)	CYP2C19 inhib 89.5, CYP2C9 inhib 74.1
O=C(CO/N=C/c1ccccc1Cl)N1CCCc2ccccc21	none (no result: CYP2C19 inhib, CYP2C9 act, CYP2C19 activ, CYP2C9 inhib)
COc1cc(OC)cc(C(=O)Nn2cc(C(=O)N3CCN(C)CC3)c3ccccc3c2=O)c1	CYP2C9 inhib 58
CC(C)Cc1nnc(NC(=O)c2ccncc2)s1	CYP2C19 inhib 92, CYP2C9 inhib 96
CCC(C)NC(=O)CSc1nc2n[nH]c(C)c2c(=N)n1-c1ccc(OC)cc1 (centres undefined)	none
O=C(CCN1CCN(c2ccc(F)cc2)CC1)Nc1ccccc1F	CYP2C19 inhib 66, CYP2C9 inhib 60
CCCC(=O)Nc1cccc(NC(=O)c2ccc3c(c2)OCO3)c1	CYP2C9 inhib 52.4
COc1ccccc1NC(=O)c1nn(-c2cccc(C(F)(F)F)c2)ccc1=O	CYP2C9 act 2.7
CC(O)c1cccc(NC2=CC(=O)CC(C)(C)C2)c1 (centres undefined)	none
O=[N+]([O-])c1cc(Cl)cc(/C=N\Nc2ccccn2)c1O	CYP2C19 inhib 54, CYP2C9 inhib 50
CCC(=O)Nc1nnc(SCCN2CCOCC2)s1	none (no result: CYP2C19 inhib, CYP2C9 act, CYP2C19 activ, CYP2C9 inhib)
O=C(CNC(=O)c1ccc(Br)cc1)NCCc1nc2ccccc2[nH]1	CYP2C9 inhib 58
CC1=CC(C)(C)Nc2ccc(OC(=O)c3cccnc3)cc21	CYP2C19 inhib 71.4
Cc1nc2ccccc2c(=O)n1NC(=O)c1ccco1	none (no result: CYP2C19 inhib, CYP2C9 act, CYP2C19 activ, CYP2C9 inhib)
